{
  "source": "PubChem BioAssay (NCI)",
  "note": "Compounds without any hit were thinned out: in the full panel of roughly 79,000, 15% have a hit. Unmarked numbers belong to inactive results. Activity calls are given as the source filed them. Cut-off read from the data, not from the text of the source: active = growth inhibition above about 70%; inactive = the rest. Where a SMILES comes first, the peptide text is derived from it. The star is where a group is joined. Cbz = O=C(OCc1ccccc1)*",
  "data": [
    {"experiment": "NCI Yeast Anticancer Drug Screen. Data for the rad50 strain (AID 155);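 note: 0% = growth of vehicle-only cultures of the same strain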", "settings": "S. cerevisiae rad50 strain growth inhibition; at 50.0 µM; hits give high values", "description": "Growth inhibition of yeast strains with defined genetic alterations is measured as a screen for potential anti-cancer activity. Selected strains with alterations in DNA damage repair or cell cycle control were exposed to compounds and growth inhibition was measured relative to vehicle treated controls. The strain used in this assay is rad50", "values": [
      {"smiles": "COc1ccc2ccc3ccc(OC)nc3c2n1", "growth inhibition": "40%"},
      {"smiles": "CC(=O)Oc1cc(C)ccc1C", "growth inhibition": "-2.7%"},
      {"smiles": "CC(C)Cn1cnc2c(Sc3c([N+](=O)[O-])ncn3C)nc(N)nc21", "growth inhibition": "7.95%"},
      {"smiles": "CCC(c1ccc(OC)cc1)C(C(C)=O)c1ccc(OC)cc1", "note": "(stereo not given)", "growth inhibition": "-5.55%"},
      {"smiles": "O=S(=O)(N/N=C/c1c(Cl)cccc1Cl)c1ccccc1", "growth inhibition": "18.9%"},
      {"smiles": "Cc1c(COC(=O)NC(C)C)c(COC(=O)NC(C)C)c2n1CCS2(=O)=O", "growth inhibition": "-26.8%"},
      {"smiles": "CCOC(=O)c1nc2c([nH]1)c(=O)n(C)c(=O)n2C", "growth inhibition": "28.8%"},
      {"smiles": "COc1ccccc1Br", "growth inhibition": "-3.55%"},
      {"smiles": "Clc1ccc(-c2nc3ccccc3cc2N2CCOCC2)cc1", "growth inhibition": "70.5% (active)"},
      {"smiles": "CCCC(=O)NC(C)(C)C", "growth inhibition": "8.8%"},
      {"smiles": "Cc1ccc(NC(=O)C(=O)Cc2cc[n+]([O-])cc2)cc1", "growth inhibition": "-1.9%"},
      {"smiles": "COc1ccc(OC)c(/C=C2/C(=O)N(c3ccccc3)N=C2C)c1", "growth inhibition": "-7.55%"},
      {"smiles": "CCS(=O)(=O)C(S(C)(=O)=O)S(=O)(=O)C(C)C", "note": "(stereo not given)", "growth inhibition": "-1.65%"},
      {"smiles": "C=C1CCCC2OC(OC)CCC12", "note": "(stereo not given)", "growth inhibition": "-23.4%"},
      {"smiles": "CCOC(=O)C(Cc1ccc(O)cc1)NC(=O)C(CSC(c1ccccc1)(c1ccccc1)c1ccccc1)NC(c1ccccc1)(c1ccccc1)c1ccccc1", "note": "(stereo not given)", "growth inhibition": "4.85%"},
      {"smiles": "CC1CC(NC(=O)/C=C/C(=O)O)CC(C)(C)C1", "note": "(stereo not given)", "growth inhibition": "-2.85%"},
      {"smiles": "COc1c2c(cc3nc4ccccc4nc13)CCC(C(C)(C)O)C2", "note": "(stereo not given)", "growth inhibition": "17.9%"},
      {"smiles": "O=[N+]([O-])c1ccc(N/N=C(/c2ccc(Cl)cc2)c2ccccc2Cl)c([N+](=O)[O-])c1", "growth inhibition": "-15.8%"},
      {"smiles": "CCC(CC)COC(=O)c1ccccc1C", "growth inhibition": "7.45%"},
      {"smiles": "O=[N+]([O-])c1ccc(/C(CBr)=N/N2CCCCC2)cc1", "growth inhibition": "-19.6%"},
      {"smiles": "CCNC(=O)C1CCCN1C(=O)C(CCCN=C(N)N)NC(=O)C(CC(C)C)NC(=O)C(Cc1c[nH]c2ccccc12)NC(=O)C(Cc1ccc(O)cc1)NC(=O)C(CO)NC(=O)C(Cc1c[nH]c2ccccc12)NC(=O)C(Cc1cnc[nH]1)NC(=O)C1CCC(=O)N1", "note": "(stereo not given)", "growth inhibition": "-11.6%"},
      {"smiles": "O=C(OCC(O)C(O)C(O)C(SCc1ccccc1)SCc1ccccc1)c1ccc([N+](=O)[O-])cc1", "note": "(stereo not given)", "growth inhibition": "23.6%"},
      {"smiles": "S=C1NCCOc2ccccc21", "growth inhibition": "-8.65%"},
      {"smiles": "CC(=O)NC(CCCN)C(=O)NCc1ccccc1", "note": "(stereo not given)", "growth inhibition": "3.45%"},
      {"smiles": "CCOC(=O)c1c2c(nc3c1CCCC3)CCCC2", "growth inhibition": "3.2%"},
      {"smiles": "CCCCCCCCSc1nc2ccc(N=Cc3ccccc3O)cc2s1", "growth inhibition": "75% (active)"},
      {"smiles": "Cc1cn(C2CC3OP(=O)(OCc4ccccc4)OCC3O2)c(=O)[nH]c1=O", "note": "(stereo not given)", "growth inhibition": "5.35%"},
      {"smiles": "COc1cc(C=O)c(-c2c(C=O)ccc3c2OCO3)c(OC)c1OC", "growth inhibition": "24.4%"},
      {"smiles": "CC1=C(C(=O)CC(=O)Nc2ccc(Cl)c(Cl)c2)Sc2ccccc2N1", "growth inhibition": "8.1%"},
      {"smiles": "O=c1cc(CC(O)(C(F)(F)Cl)C(F)(F)Cl)[nH]n1-c1ccccc1", "growth inhibition": "-27.9%"},
      {"smiles": "C[n+]1ccccc1C(O)C(O)c1cccc[n+]1C", "note": "(stereo not given)", "growth inhibition": "6.05%"},
      {"smiles": "CC1=CCC(CC=O)C1(C)C", "note": "(stereo not given)", "growth inhibition": "9.95%"},
      {"smiles": "CC(NC(=O)C(NC(=O)OCc1ccccc1)C(C)C)C(=O)NCC(=O)O", "note": "(stereo not drawn) (Cbz-Val-Ala-Gly-OH; configuration not given here)", "growth inhibition": "-0.05%"},
      {"smiles": "S=c1sc2cscc2s1", "growth inhibition": "-6.7%"},
      {"smiles": "CN(C)c1c([N+](=O)[O-])cc2[nH]cnc2c1[N+](=O)[O-]", "growth inhibition": "21.2%"},
      {"smiles": "Cn1c(=O)cc(CCl)c2ccccc21", "growth inhibition": "26.9%"},
      {"smiles": "O=C(NCCN1CCCCC1)C(O)(C1CCCCC1)C1CCCCC1", "growth inhibition": "-6.85%"},
      {"smiles": "O=C(O)Cn1c[n+](NC(=O)Cc2ccccc2)cn1", "growth inhibition": "-19.6%"},
      {"smiles": "Fc1c(F)c(F)c(CSc2nc3ccccc3[nH]2)c(F)c1F", "growth inhibition": "-42%"},
      {"smiles": "O=c1[nH]c(N2CCN(c3ccccc3)CC2)nc2cc3ccccc3cc12", "growth inhibition": "2.55%"}
    ]}
  ]
}
